Bioassay records: PubChem, NMMLSC
Sampled rows, rich in hits. Any-hit rate of the full collection: about 0.92%.
LAP4-GFP MLPCN – yeast TOR pathway LAP4-GFP modulation; hit rate 0.34% among 320,000; S. cerevisiae LAP4-GFP multiplex, flow cytometry GFP, 3 h; median GFP as percent of DMSO wells; GFP response vs DMSO, % at 10 µM;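 active = GFP response vs DMSO above a set limit, about the screen mean plus 3 SD, cut at about 150% in these data; inconclusive = under 70 cell events counted for the yeast strain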
AGP1 TOR yeast – modulators of TOR pathway AGP1-GFP in S. cerevisiae. S. cerevisiae AGP1-GFP multiplex flow cytometry, 3 h; GFP as percent of DMSO wells. GFP response vs DMSO, % at 10 µM. AID 2066. hit rate 0.02% among 320,000;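 active = GFP response relative to DMSO above a set limit, near screen average plus 3 SD, cut at about 150% in these data; inconclusive = fewer than 70 cells counted for the yeast strain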;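 note: median GFP channel fluorescence of the gated AGP1 strain per well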
RPL19A TOR yeast – alters RPL19A-GFP fluorescence in TOR pathway yeast screen; S. cerevisiae RPL19A-GFP strain, flow cytometry, 3 h; stronger effect = lower value; percent response vs DMSO, % at 10 µM; hit rate 0.3% among 330,000; AID 2025;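 active = percent response vs DMSO below 50%; inconclusive = fewer than 70 events counted for the yeast strain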;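 note: median channel GFP fluorescence of the barcoded RPL19A-GFP strain; ratio of sample median GFP to plate DMSO average so 100% = DMSO; lower means less RPL19A-GFP as with rapamycin TOR inhibition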
CIT2-GFP yeast – modulators of TOR pathway CIT2-GFP in S. cerevisiae. GFP response vs DMSO, % at 10 µM. hit rate 0.065% among 320,000. AID 2029. S. cerevisiae CIT2-GFP strain, flow cytometry, 3 h; 100 means same as DMSO wells;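 active = GFP response relative to DMSO above a set limit, near the screen mean plus 3 SD, cut at about 150% in these data; inconclusive = Fewer than 70 cells measured for a yeast strain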;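 note: ratio of well median GFP fluorescence to mean of DMSO wells on the plate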
MEP2 TOR yeast – modulators of TOR pathway MEP2-GFP in S. cerevisiae; S. cerevisiae MEP2-GFP strain, flow cytometry GFP, 3 h; 100% = DMSO control level; GFP response vs DMSO, % at 10 µM; hit rate 0.51% among 330,000;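 active = GFP response versus DMSO above a set limit, roughly screen mean plus 3 SD, cut at about 180% in these data; inconclusive = fewer than 70 cells counted for a yeast strain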;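 note: median GFP fluorescence of the barcode-gated MEP2-GFP cells per well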
Numbers without * were called inactive; ? = inconclusive; / = not tested or not shown; [ ] = remark or other dose.

SMILES	LAP4-GFP MLPCN	AGP1 TOR yeast	RPL19A TOR yeast	CIT2-GFP yeast	MEP2 TOR yeast
O=C(O)C1(c2ccccc2)CCN(S(=O)(=O)c2ccc(Cl)cc2)CC1	92.8	88.4	95.8	90.5	91.7
Cc1cc(C)n2nc(CNS(=O)(=O)c3ccc(F)cc3)nc2n1	117.0	99.6	105.5	98.4	103.4
COC(=O)C1=CN(Cc2ccc(OC)cc2)C=C(C(=O)OC)C1c1ccsc1	98.8	28.2	59.0	?	256.6*[may fluoresce violet]
Cc1ccc(C)c(-n2c(Cc3cc(=O)[nH]c(=O)[nH]3)nnc2SCC(=O)NCC2CCCO2)c1 (stereo unspecified)	73.6	?	23.1*[may fluoresce violet]	?	233.9*[may fluoresce violet]
CCN(c1ccccc1)S(=O)(=O)c1ccc(OC)c(NC(=O)c2cccs2)c1	100.2	99.5	97.5	93.4	93.0
Cc1cc(C)n(C(=O)/C(C#N)=N\Nc2ccccc2[N+](=O)[O-])n1	182.7*	105.0	93.8	90.4	134.4
CCc1nn(CCCC(=O)NCc2ccccc2C)c(=O)c2cc3occc3n12	111.0	105.8	100.9	105.6	104.8
COc1ccc(S(=O)(=O)N2CCC3(CC2)OCCN3S(=O)(=O)c2cccs2)cc1OC	99.5	112.9	105.5	106.2	105.0
O=c1ccc(-c2ccccc2)nn1Cc1ccc(F)cc1	92.3	18.8	29.5*[may fluoresce violet]	?	860.3*[may fluoresce violet]
CCOC(=O)CC/C(=N\NC(N)=O)c1ccc(OC)c(Cl)c1	105.5	97.8	108.8	97.5	98.6
CC1(C)CCN2CCC(C)(C)c3c(O)ccc1c32	163.6*	107.0	113.3	191.0*	233.7*
CCC1(c2ccccc2)NC(=O)N(CC(=O)NCc2ccc(C)cc2)C1=O (stereo unspecified)	105.7	106.8	106.5	106.2	106.2
COc1ccc2nc(Cl)cc(Cl)c2c1	99.3	99.5	93.7	96.0	96.5
CC1=CC(c2ccccc2)n2nc(N3C(=O)CCC3=O)nc2N1 (stereo unspecified)	99.4	109.8	98.4	104.3	110.3
O=C(Nc1ccc2oc(-c3cccnc3)nc2c1)c1ccco1	201.6*	69.6	57.4	88.2	88.8
Cc1ccc(C(=O)NCC(=O)OCN2C(=O)c3ccccc3C2=O)cc1C	104.2	85.0	93.5	80.3	97.8
CCOC(=O)c1cnc(-c2ccccc2)nc1Oc1cccc(Cl)c1	89.8	23.8	65.3	?	196.4*[may fluoresce violet]
CCCCN(C)C(=O)CC(NS(=O)(=O)c1ccc(NC(C)=O)cc1)C(C)C (stereo unspecified)	78.4	24.6	94.0	?	252.6*[may fluoresce violet]
O=C(c1cccc(F)c1)N1CCC(N2CCOCC2)CC1	84.3	32.7	/	?	261.8*[may fluoresce violet]
O=C(CCNS(=O)(=O)c1ccc(Cl)cc1)NCc1cccnc1	117.8	?	29.1*[may fluoresce violet]	?	252.3*[may fluoresce violet]
Cc1cc(C)n(-c2nc(NC(C)(C)C)nc(NC(C)(C)C)n2)n1	96.2	110.5	107.3	107.9	101.7
COc1ccc(C(=O)CN2Cc3ccccc3C2=N)cc1	100.6	100.1	101.1	103.3	102.8
CC(=O)C1=C(C)Nc2ncnn2C1c1ccccc1OCc1ccccc1 (stereo unspecified)	100.8	/	45.9*[may fluoresce violet]	?	303.6*[may fluoresce violet]
Cc1cc(=O)oc2cc(NC(=O)CCOc3ccccc3)ccc12	61.2	?	38.3*[may fluoresce violet]	?	254.6*[may fluoresce violet]
CCOc1ccccc1N(C(=O)CNC(=O)c1ccco1)C(C(=O)NC1CCCC1)c1ccncc1 (stereo unspecified)	92.7	101.1	95.3	93.4	101.6
SMILES	LAP4-GFP MLPCN	AGP1 TOR yeast	RPL19A TOR yeast	CIT2-GFP yeast	MEP2 TOR yeast
CCOc1cccc(C(=O)NC2=NCCS2)c1	95.2	102.0	101.5	99.8	101.0
N#Cc1cc(Sc2ccccn2)c([N+](=O)[O-])cc1C#N	155.9*	109.7	112.8	158.0*	127.2
NC(=O)C1CCN(C(=S)NCCc2ccccc2)CC1	105.4	88.8	86.2	194.8*	492.1*
Clc1ccc(OCCSc2nnnn2C2CCCCC2)cc1	102.0	/	57.1	?	236.1*[may fluoresce violet]
COc1ccc(CCNC(=O)c2ccc(-c3ccc([N+](=O)[O-])cc3)o2)cc1OC	93.4	20.7	42.9*[may fluoresce violet]	?	196.3*[may fluoresce violet]
COc1ccc(NC(=O)CC(=O)Nc2ccc(OC)cc2OC)c(OC)c1	103.5	105.1	102.7	105.4	104.8
CC(OC(=O)Cc1c[nH]c2ccccc12)C(=O)Nc1ccc(S(N)(=O)=O)cc1 (stereo unspecified)	103.9	108.2	100.8	105.1	102.6
CCN(C(=O)COC(=O)/C=C/c1cccc([N+](=O)[O-])c1)c1ccccc1	89.2	97.5	101.1	105.6	96.3
O=C(C[n+]1cc(Br)cc2ccccc21)c1ccc(Cl)cc1	65.8	?	23.6*[may fluoresce violet]	?	453.9*[may fluoresce violet]
CNC(=O)c1cccn1-c1ccsc1C(=O)OC	102.0	96.7	95.7	90.8	103.0
CN(C)c1nc(C#N)nc(N(C)C)n1	99.7	104.0	100.2	101.2	103.2
CCCCC1OC23CCCCC2C(C#N)(C#N)C1(C#N)C(=N)O3 (stereo unspecified)	111.6	108.6	111.5	106.8	118.9
COc1ccccc1OCc1cc(C(=O)N2CCN(C)C(c3ccccc3)C2)no1 (stereo unspecified)	107.2	95.3	96.1	92.4	97.2
CCOc1ccc(NC(=O)C/C(C)=N/NC(=O)COc2ccc(Br)cc2C)cc1	96.1	26.6	61.3	?	252.1*[may fluoresce violet]
COc1cccc(OCc2nnc(SCC(=O)NNC(=O)C3CCCCC3)n2C)c1	101.9	101.8	97.8	100.2	95.2
O=C(/C=C/c1c(F)cccc1Cl)c1ccc(O)cc1	249.0*	87.4	77.9	72.4	87.1
CCOC(=O)C1=C(c2ccccc2)NC(SCC(=O)Nc2ccc(C)cc2)=C(C#N)C1c1ccco1 (stereo unspecified)	89.1	?	19.0*[may fluoresce violet]	?	271.0*[may fluoresce violet]
O=C(O)CNCC1COc2ccccc2O1 (stereo unspecified)	134.8	?	15.5*[may fluoresce violet]	?	256.3*[may fluoresce violet]
O=C(c1ccco1)N1N=C(c2ccc(Br)cc2)CC1c1ccco1 (stereo unspecified)	99.5	93.8	96.6	83.2	98.4
COc1ccccc1NC(=O)CCCCCN1C(=O)c2cccc([N+](=O)[O-])c2C1=O	95.5	98.7	103.1	104.3	109.9
CCC(C)n1c(-c2cccs2)nc2nc3ccccc3nc21 (stereo unspecified)	82.6	?	44.1*[may fluoresce violet]	?	428.6*[may fluoresce violet]
CC/C(=N/NC(=O)CNc1ccc(Cl)cc1C)c1ccccc1	87.0	15.2	77.5	?	480.9*[may fluoresce violet]
